Source: PubChem BioAssay (NCATS)
Results filed as inconclusive are left out. The source made the active and inactive calls. The call rests on the fitted dose curve; in most records, active means well fitted inhibition curve with a large enough effect; inconclusive means small, poorly fitted or top-dose-only effect; inactive means flat fitted curve, though single readings scatter.

What follows are compounds tested against Dual specificity protein kinase CLK4 (Homo sapiens) (UniProt Q9HAZ1) (assay: qHTS Assay for Inhibitors of CDC-like Kinase 4 (Kinase-Glo Assay) (AID 1770; further: nearly all actives have a fitted effect of over 65% in size)). Details: recombinant Clk4, Kinase-Glo ATP depletion luminescence; series mostly up to 66.7 µM.
Dual specificity protein kinase CLK4 (Homo sapiens), sequence (Q9HAZ1 whole entry, looked up): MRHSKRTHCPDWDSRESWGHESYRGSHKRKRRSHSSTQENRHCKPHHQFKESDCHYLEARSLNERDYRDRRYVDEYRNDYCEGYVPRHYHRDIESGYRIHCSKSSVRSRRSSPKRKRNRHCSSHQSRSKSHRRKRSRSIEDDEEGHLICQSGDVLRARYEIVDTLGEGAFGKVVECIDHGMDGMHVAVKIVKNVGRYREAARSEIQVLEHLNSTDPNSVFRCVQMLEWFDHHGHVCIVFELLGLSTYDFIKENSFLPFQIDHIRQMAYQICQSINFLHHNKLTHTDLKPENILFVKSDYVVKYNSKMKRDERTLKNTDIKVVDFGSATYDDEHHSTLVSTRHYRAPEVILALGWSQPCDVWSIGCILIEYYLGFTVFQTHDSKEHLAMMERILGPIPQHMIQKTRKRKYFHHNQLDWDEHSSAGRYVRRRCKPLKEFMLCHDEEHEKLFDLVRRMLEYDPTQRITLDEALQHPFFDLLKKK
How it was run: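 Substrate mix (RS peptide 100 uM, ATP 1 uM) dispensed, compound pinned in, then Clk4 added to 25 nM final. Incubated 4.5 h at RT; Kinase-Glo reagent added, luminescence read after 5 min.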
Potency means the concentration at half of the fitted maximal effect.

Potency, inactive:
COc1ccccc1CNc1cc(-c2ccccc2C(F)(F)F)ncn1, COc1cccc(Cn2c(=O)c(-c3cccs3)nc3cnc(OCc4ccccc4)nc32)c1, Cc1noc(C)c1-c1nc(Nc2ccc(F)cc2)c2ccccc2n1, COc1ccc(CNc2ccnc(-c3ccccc3OC)n2)c(OC)c1, Cn1c(=O)c(-c2ccc(F)cc2)nc2cnc(N3CCOCC3)nc21, O=c1c(CCc2ccccc2)nc2cnc(N3CCOCC3)nc2n1CCc1ccccc1, COc1cccc(Cn2c(=O)c(-c3cccs3)nc3cncnc32)c1, O=c1c(-c2ccc(F)cc2)nc2cncnc2n1-c1ccccc1, O=c1c(-c2ccc(Cl)cc2)nc2cnc(Nc3ccccc3)nc2n1C[C@H]1CCCO1, COc1ccccc1-c1cncnc1NCc1cnc(C)cn1, CN(C)Cc1ccccc1-c1nc(NC2CC2)c2ccccc2n1, CCNc1ncc2nc(-c3ccccc3)c(=O)n(CCOC)c2n1, CCNc1ncc2nc(-c3ccc(F)cc3)c(=O)n(C[C@H]3CCCO3)c2n1, Cc1cnc(CNc2nc(-c3ccccc3C(F)(F)F)nc3ccccc23)cn1, CCNc1ncc2nc(-c3cc(F)cc(F)c3)c(=O)n(CCc3ccccc3)c2n1, c1ccc(CNc2ncncc2-c2cccnc2)cc1, COc1ccc(-c2nc3cnc(OC)nc3n(CCC#N)c2=O)cc1, Cc1ccccc1-c1cncnc1NCc1cccnc1, COc1ccc(Oc2ncc3nc(-c4cn(C)c5ccccc45)c(=O)n(C)c3n2)cc1, COc1ncc2nc(-c3cn(C)c4ccccc34)c(=O)n(CCC#N)c2n1

Potency, active:
N#Cc1cccc(-c2nccc(NCc3ccccc3)n2)c1 14.1 µM, c1ccc(CNc2ncncc2-c2ccc3c(c2)OCO3)cc1 6.31 µM, N#Cc1ccccc1-c1ccc2ncnc(NC3CC3)c2c1 6.31 µM, CN(Cc1ccco1)c1ncnc2ccc(-c3ccccc3C#N)cc12 11.2 µM, CS(=O)(=O)Nc1cccc(-c2nccc(Nc3ccc(F)cc3)n2)c1 15.8 µM, COc1cccc(-c2cc(NCc3ccccc3)ncn2)c1 15.8 µM, N#Cc1cccc(-c2nccc(NCc3cccs3)n2)c1 7.08 µM, CN(C)c1ccc(-c2cncnc2N(C)Cc2ccco2)cc1 15.8 µM
